From PubChem BioAssay come the findings set out here.

By inhibition is commonly meant the drop in the measured response relative to a control, in per cent.

A short description of assay [1]: antimalarial activity against Dd2 strain (AID 2302;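 active = growth inhibition above 50% at the single 2 µM test dose, taken to imply half-maximal potency below 2 µM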;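 note: 0% = DMSO untreated growth and 100% = chloroquine plus artemisinin killed control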). Particulars: P. falciparum Dd2 in RBCs, LDH growth readout, 72 h; at 2 µM; stronger effect = higher value.
A short description of assay [2]: human hepatoma cell viability loss – ATP luminescence, cytotoxicity control for P. falciparum antimalarial project, primary screen (AID 2303;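 active = inhibition above 50%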;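 note: 0% = DMSO wells and 100% = digitonin-killed cells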). Particulars: HepG2 viability, 24-48 h, at 10 µM, stronger effect = higher value.
Assay [3] deals with L-lactate dehydrogenase (Plasmodium falciparum (isolate CDC / Honduras)) (UniProt Q27743). The assay is described as follows: PfLDH activity inhibition – cell lysate, 3D7 strain, counter-screen for P. falciparum growth inhibition project (AID 2304).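 Note: 0% = vehicle and 100% = reference inhibitor.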 Particulars: P. falciparum 3D7 crude extract, LDH APAD/NBT absorbance; at 2 µM; stronger effect = higher value. (Counterscreens check selectivity or assay interference.)
L-lactate dehydrogenase (Plasmodium falciparum (isolate CDC / Honduras)), sequence (Q27743 whole entry, looked up): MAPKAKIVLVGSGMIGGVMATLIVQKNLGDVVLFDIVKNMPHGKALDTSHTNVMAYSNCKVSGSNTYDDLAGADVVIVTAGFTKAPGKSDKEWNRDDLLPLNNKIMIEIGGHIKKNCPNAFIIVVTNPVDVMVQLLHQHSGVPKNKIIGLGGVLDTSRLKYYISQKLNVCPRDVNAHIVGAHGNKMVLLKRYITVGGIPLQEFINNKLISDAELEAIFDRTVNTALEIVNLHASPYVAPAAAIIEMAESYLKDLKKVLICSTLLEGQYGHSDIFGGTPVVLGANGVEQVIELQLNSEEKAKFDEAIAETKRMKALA

Assay [4] in a line: inhibition of 3D7 malaria parasite growth – strain 3D7 (AID 2306).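 Note: 0% = DMSO wells and 100% = chloroquine plus artemisinin control wells.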 Particulars: P. falciparum 3D7 erythrocytic growth, LDH absorbance, 72 h; at 2 µM; stronger effect = higher value.
Assay [5] has as its target Calcium-dependent protein kinase 1 (Plasmodium falciparum (isolate 3D7)) (UniProt P62344). The assay is described as follows: PfCDPK1 kinase inhibitors, biochemical, TCAMS library (AID 1159585; cut-off not given, nearly all actives have IC50 up to about 0.98 µM;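 note: inhibitors leave more ATP so luminescence rises with inhibition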). Particulars: recombinant PfCDPK1, Kinase-Glo ATP depletion luminescence. On the technique in general: In Kinase-Glo more light means more ATP remaining.
Assay [6] has as its target Plasmodium falciparum protein kinase 6 (PK6, PF3D7_1337100) (UniProt Q8IDW1). Briefly: PfPK6 kinase inhibitors, biochemical, TCAMS library (AID 1159586). The following applies: recombinant PfPK6, Kinase-Glo ATP depletion luminescence.
The target in assay [7] is Protein kinase 7 (PK7), Plasmodium falciparum 3D7 (PF3D7_0213400) (UniProt Q7YTF7). Briefly: inhibition of Plasmodium PK7 catalytic activity – biochemical, TCAMS antimalarial set, Kinase-Glo luminescence (AID 1159587). Particulars: recombinant PfPK7, Kinase-Glo ATP depletion luminescence.
Protein kinase 7 (PK7), Plasmodium falciparum 3D7 (PF3D7_0213400), sequence (Q7YTF7 1-343): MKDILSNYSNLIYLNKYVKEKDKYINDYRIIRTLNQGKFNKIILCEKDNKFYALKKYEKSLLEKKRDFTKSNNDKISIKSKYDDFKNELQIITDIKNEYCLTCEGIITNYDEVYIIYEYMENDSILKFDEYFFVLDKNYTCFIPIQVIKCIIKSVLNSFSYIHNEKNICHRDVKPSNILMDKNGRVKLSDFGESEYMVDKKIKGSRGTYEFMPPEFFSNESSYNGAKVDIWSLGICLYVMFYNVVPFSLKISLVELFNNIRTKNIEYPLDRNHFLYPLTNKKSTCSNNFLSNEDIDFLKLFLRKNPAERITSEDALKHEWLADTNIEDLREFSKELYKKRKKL
The target in assay [8] is Calcium-dependent protein kinase 4 (Plasmodium falciparum (isolate 3D7)) (UniProt Q8IBS5). Briefly: PfCDPK4 kinase inhibitors, biochemical, TCAMS library (AID 1159588; cut-off not given, nearly all actives have IC50 up to about 0.91 µM). Particulars: recombinant PfCDPK4, Kinase-Glo ATP depletion luminescence.
Calcium-dependent protein kinase 4 (Plasmodium falciparum (isolate 3D7)), sequence (Q8IBS5 whole entry, looked up): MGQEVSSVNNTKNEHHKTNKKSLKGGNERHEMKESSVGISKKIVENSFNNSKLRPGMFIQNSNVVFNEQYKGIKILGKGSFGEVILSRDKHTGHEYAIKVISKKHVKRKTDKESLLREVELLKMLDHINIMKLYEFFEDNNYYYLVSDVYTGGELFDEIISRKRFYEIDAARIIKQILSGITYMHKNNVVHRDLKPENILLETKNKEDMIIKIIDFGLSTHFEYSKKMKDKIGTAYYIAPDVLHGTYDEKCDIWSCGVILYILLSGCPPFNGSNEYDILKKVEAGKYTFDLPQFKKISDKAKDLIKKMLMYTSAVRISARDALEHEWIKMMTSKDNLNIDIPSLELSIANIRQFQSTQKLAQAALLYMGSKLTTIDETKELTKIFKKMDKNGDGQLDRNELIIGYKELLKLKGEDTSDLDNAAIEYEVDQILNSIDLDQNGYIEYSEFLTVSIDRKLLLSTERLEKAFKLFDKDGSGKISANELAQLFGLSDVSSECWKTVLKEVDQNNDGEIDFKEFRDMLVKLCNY

Several values for one entry are separate records, joined by “and”; a condition that tells them apart may be missing. Equal values may be shown once. For some assays here: Entries with a potency or affinity are not part of this list. A structure can be active in one record and inactive in another. Activity calls are given as the source filed them. Unless noted, the rule behind the calls is not given here.

Plasmodium falciparum protein kinase 6 (PK6, PF3D7_1337100), sequence (Q8IDW1 1-305): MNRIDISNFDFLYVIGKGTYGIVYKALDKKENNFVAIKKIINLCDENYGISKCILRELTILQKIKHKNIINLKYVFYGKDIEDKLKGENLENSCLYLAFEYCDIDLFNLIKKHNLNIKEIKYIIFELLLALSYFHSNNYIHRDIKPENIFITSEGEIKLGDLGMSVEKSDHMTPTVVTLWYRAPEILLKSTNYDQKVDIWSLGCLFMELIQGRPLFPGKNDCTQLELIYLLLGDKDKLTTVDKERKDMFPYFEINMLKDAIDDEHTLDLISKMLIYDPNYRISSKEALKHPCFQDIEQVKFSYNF
Calcium-dependent protein kinase 1 (Plasmodium falciparum (isolate 3D7)), sequence (P62344 whole entry, looked up): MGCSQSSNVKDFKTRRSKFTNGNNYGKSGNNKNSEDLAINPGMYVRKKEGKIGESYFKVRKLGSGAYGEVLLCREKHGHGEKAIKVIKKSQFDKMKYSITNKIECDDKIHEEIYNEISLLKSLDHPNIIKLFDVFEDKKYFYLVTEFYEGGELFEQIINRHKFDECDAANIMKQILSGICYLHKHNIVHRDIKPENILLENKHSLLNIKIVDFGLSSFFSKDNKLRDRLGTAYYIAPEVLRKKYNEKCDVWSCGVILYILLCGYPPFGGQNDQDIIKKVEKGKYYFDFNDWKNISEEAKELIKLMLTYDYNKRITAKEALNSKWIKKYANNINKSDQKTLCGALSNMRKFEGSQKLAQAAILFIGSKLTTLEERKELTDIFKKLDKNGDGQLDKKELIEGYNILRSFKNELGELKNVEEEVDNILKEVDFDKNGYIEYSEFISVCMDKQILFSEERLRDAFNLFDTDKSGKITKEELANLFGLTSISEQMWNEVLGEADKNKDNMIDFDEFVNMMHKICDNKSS

Consider `O=C(Nc1ccc(Cl)c(Cl)c1)N1CCC(CN2CCC(c3c[nH]c4ccccc34)CC2)CC1`, for which the growth inhibition is 69% (active) in assay [1] and 100% (active) in assay [4]. Moreover, the inhibition in assay [2] is 46% (inactive); in assay [3], -2% (inactive). The outcome in assay [5], in assay [6], in assay [7] and in assay [8] was inactive.

As for `O=C(CCC(=O)c1ccc2c3c(cccc13)CC2)NC1CCC(CN2CCC(c3c[nH]c4ccccc34)CC2)CC1` (configuration not stated), the growth inhibition in assay [1] was 13% (inactive); in assay [4], 96% (active). The results for the inhibition in assay [2] and in assay [3] were 34% (inactive) and -1% (inactive), respectively. Besides, the outcome in assay [5], in assay [6], in assay [7] and in assay [8] was inactive.

Take `CCN(CC)CCN1C(=O)C(O)(c2ccccc2Cl)c2c1cc(C(N)=O)cc2C(F)(F)F` (configuration not stated): the growth inhibition in assay [1] was 86% (active); in assay [4], 101% (active). The inhibition is 16% (inactive) in assay [2] and -4% (inactive) in assay [3]. For the same compound, the result in assay [5], in assay [6], in assay [7] and in assay [8] was inactive.

Take `COc1cc(C(=O)NC2CCC(CN3CCC(c4c[nH]c5ccccc45)CC3)CC2)cc(Cl)n1` (configuration not stated): the growth inhibition was 45% (inactive) in assay [1] and 99% (active) in assay [4]. Moreover, the inhibition in assay [2] was 33% (inactive); in assay [3], -1% (inactive). For the same compound, the result in assay [5], in assay [6], in assay [7] and in assay [8] was inactive.

In the case of `CC(Cc1ccc(S(=O)(=O)N(C(C)C)C(C)C)cc1)NCC(O)c1cccc(C(F)(F)F)c1` (configuration not stated), the growth inhibition in assay [1] was 93% (active); in assay [4], 96% (active). Moreover, the results for the inhibition in assay [2] and in assay [3] were 21% (inactive) and 4% (inactive), respectively. Moreover, the outcome in assay [5], in assay [6], in assay [7] and in assay [8] was inactive.

`O=C(/C=C/c1ccc(Cl)c(Cl)c1)NCCC1CCC(N2CCC(c3c[nH]c4ccc(O)cc34)CC2)CC1` (configuration not stated): the growth inhibition in assay [1] is 3% (inactive); in assay [4] it was 102% (active). Also, the inhibition in assay [2] was 19% (inactive); in assay [3], -7% (inactive). For the same compound, the outcome in assay [5], in assay [6], in assay [7] and in assay [8] was inactive.

As to `CC(C)CNCc1ccc(-c2ccc(CN(C(=O)Nc3ccccc3)C3CCN(Cc4ccccc4)CC3)cc2)cc1`, the figures for the growth inhibition in assay [1] and in assay [4] were 61% (active) and 101% (active), respectively. Further, the values for the inhibition in assay [2] and in assay [3] were 27% (inactive) and -4% (inactive), respectively. Also, the result in assay [5], in assay [6], in assay [7] and in assay [8] was inactive.

In the case of `COc1cc(C=CC(=O)N2CCC(CN3CCC(c4c[nH]c5ccccc45)CC3)CC2)ccc1O`, the growth inhibition in assay [1] is 25% (inactive); in assay [4], 82% (active). The figures for the inhibition in assay [2] and in assay [3] were 11% (inactive) and -3% (inactive), respectively. Moreover, the outcome in assay [5], in assay [6], in assay [7] and in assay [8] was inactive.

For `O=C(/C=C/c1ccc(Cl)c(Cl)c1)N1CCC(CN2CCC(c3c[nH]c4ccc(O)cc34)CC2)CC1`, the growth inhibition in assay [1] is 100% (active); in assay [4], 101% (active). Further, the inhibition in assay [2] is 44% (inactive); in assay [3] it was -7% (inactive). The outcome in assay [5], in assay [6], in assay [7] and in assay [8] was inactive.

As to `COC(=O)c1ccc(CC(C)NCC(O)c2cccc(C(F)(F)F)c2)c(Cl)c1` (configuration not stated), the results for the growth inhibition in assay [1] and in assay [4] were 98% (active) and 99% (active), respectively. Also, the inhibition in assay [2] was -10% (inactive); in assay [3] it was 1% (inactive). Besides, the result in assay [5], in assay [6], in assay [7] and in assay [8] was inactive.

As for `CNC(=O)c1ccc2[nH]cc(C3CCN(CC4CCN(C(=O)/C=C/c5ccc(Cl)c(Cl)c5)CC4)CC3)c2c1`, the values for the growth inhibition in assay [1] and in assay [4] were 88% (active) and 100% (active), respectively. The inhibition in assay [2] is 3% (inactive); in assay [3], 1% (inactive). Also, the outcome in assay [5], in assay [6], in assay [7] and in assay [8] was inactive.

Take `O=C(Cc1cc(=O)oc2cc(O)ccc12)N1CCC(CN2CCC(c3c[nH]c4ccccc34)CC2)CC1`: the growth inhibition in assay [1] is -11% (inactive); in assay [4] it was 94% (active). For the same compound, the inhibition was 1% (inactive) in assay [2] and 3% (inactive) in assay [3]. Further, the result in assay [5], in assay [6], in assay [7] and in assay [8] was inactive.

Regarding `O=C(/C=C/c1cccc2ccccc12)NC1CCC(CN2CCC(c3c[nH]c4ccccc34)CC2)CC1` (configuration not stated), the growth inhibition was 66% (active) and 72% (active) in assay [1]; 101% (active) and 100% (active) in assay [4]. In addition, the inhibition is 45% (inactive) and 53% (active) in assay [2]; 5% (inactive) and -3% (inactive) in assay [3]. The outcome in assay [5], in assay [6], in assay [7] and in assay [8] was inactive.

For `CCN1CC=C(c2c[nH]c3ccccc23)CC1`, the results for the growth inhibition in assay [1] and in assay [4] were 58% (active) and 84% (active), respectively. Further, the inhibition in assay [2] is 27% (inactive); in assay [3], -1% (inactive). The result in assay [5], in assay [6], in assay [7] and in assay [8] was inactive.

Consider `Cc1[nH]c2ccc(NS(C)(=O)=O)cc2c1C1CCN(CC2CCN(C(=O)/C=C/c3ccc(Cl)c(Cl)c3)CC2)CC1`, for which the growth inhibition is 83% (active) in assay [1] and 99% (active) in assay [4]. The inhibition in assay [2] was 15% (inactive); in assay [3] it was -4% (inactive). In addition, the outcome in assay [5], in assay [6], in assay [7] and in assay [8] was inactive.

In the case of `CC(=O)N(Cc1ccccc1-c1cccc(CNCCc2ccccc2)c1)C1CCN(Cc2ccccc2)CC1`, the growth inhibition in assay [1] is 30% (inactive); in assay [4], 89% (active). Moreover, the inhibition was 19% (inactive) in assay [2] and 0% (inactive) in assay [3]. Besides, the result in assay [5], in assay [6], in assay [7] and in assay [8] was inactive.

On to `O=C(Nc1ccccc1OC(F)(F)F)NC1CCC(CN2CCC(c3c[nH]c4ccccc34)CC2)CC1` (configuration not stated), for which the growth inhibition in assay [1] is 60% (active) and 70% (active); in assay [4], 101% (active) and 99% (active). Moreover, the inhibition in assay [2] is 33% (inactive) and 35% (inactive); in assay [3], 6% (inactive) and 8% (inactive). The outcome in assay [5], in assay [6], in assay [7] and in assay [8] was inactive.

For the compound `COC(=O)c1ccc(CC(C)NCC(O)c2cccc(SC(F)(F)F)c2)cc1` (configuration not stated), the growth inhibition in assay [1] was 72% (active); in assay [4], 96% (active). The inhibition in assay [2] is 7% (inactive); in assay [3] it was -2% (inactive). For the same compound, the outcome in assay [5], in assay [6], in assay [7] and in assay [8] was inactive.

For the compound `CCN(CC)CCOC(=O)C(OC)(c1ccccc1)c1ccccc1`, the growth inhibition in assay [1] is 6% (inactive); in assay [4], 97% (active). Also, the inhibition in assay [2] was -4% (inactive); in assay [3], 2% (inactive). Moreover, the outcome in assay [5], in assay [6], in assay [7] and in assay [8] was inactive.
